# Screens from PubChem.
# An excerpt weighted towards active compounds, which were near 19% of everything screened.
# TGFb inhibitor: qHTS for Inhibitors of TGF-b | HepG2 CAGA-GFP TGF-b/SMAD3 reporter, GFP fluorescence, 18 h; TGF-beta stimulated, 500 pg/mL final | 1.2% of 410,000 active | Potency, µM (doses to about 46.1 µM), actives largely listed as inhibitors | AID 588855, 2011; further: nearly all actives have a fitted effect of over 65% in size
#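 HEPG2 CAGA-GFP cells (1000/well, DMEM with 1% FBS) were pre-incubated 2 h at 37 degrees C, given compound by pin tool, then stimulated with TGF-beta at 500 pg/mL final for 18 h before per-cell GFP fluorescence imaging.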
# DT40 TDP1 CPT: qHTS for Inhibitors of human tyrosyl-DNA phosphodiesterase 1 (TDP1): qHTS in cells in presence of CPT | 12% of 420,000 active | chicken DT40 Tdp1-/-;hTDP1 cells + 20 nM CPT, ATP luminescence, 48 h | Potency, µM (titrated, usually from 46.2 µM), actives largely listed as inhibitors; further: nearly all actives have a fitted effect of over 55% in size
#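 Chicken DT40 Tdp1-/- cells complemented with human TDP1, 400 cells/well, exposed to compounds plus 20 nM camptothecin for at least 48 h at 37 C; viability read as ATP content by CellTiter-Glo luminescence.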
# IL-1B inflam inh: qHTS for Inhibitors of Inflammasome Signaling: IL-1-beta AlphaLISA Primary Screen. THP-1 LPS/ATP IL-1B secretion, AlphaLISA, 16 h; active compounds read low. AID 743279, 2014. 4.7% of 360,000 active. activity change, % at 57.5 µM; in the data active means activity change below about -50%; inconclusive means mostly about -30% to -49%
#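 Secreted IL-1B measured by AlphaLISA bead assay after 16 h compound exposure of THP-1 cells; compounds (final up to 57.5 uM) added 1 h before LPS (250 ng/mL) and ATP (1.25 mM) stimulation; lower signal means less secretion.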
# HepG2 tox: qHTS for Inhibitors of TGF-b: Cytotox Counterscreen. HepG2 CAGA-GFP viability, ATP luminescence, 18 h. Potency, µM (highest dose often 46.1 µM), most hits filed as cytotoxic. 0.76% of 410,000 active
#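 CellTiter-Glo luminescence gave cytotoxicity after 18 hours at 37 degrees C. The cells were HepG2 CAGA-GFP in 1% FBS DMEM, stimulated with 500 pg/mL TGF-beta after compound addition. %Activity was normalised to no-cell wells (complete cell-killing) and DMSO (no toxicity), and curves were fitted and classified.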
# DT40 TDP1 no CPT: qHTS for Inhibitors of human tyrosyl-DNA phosphodiesterase 1 (TDP1): qHTS in cells in absence of CPT. AID 686978, 2013. 15% of 420,000 active. DT40 Tdp1-/- hTDP1 cells, no CPT, ATP luminescence, 48 h. Potency, µM (doses to about 46.2 µM), actives largely listed as inhibitors; further: nearly all actives have a fitted effect of over 55% in size
#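 Chicken DT40 Tdp1-/- cells complemented with human TDP1, screened without camptothecin (DMSO vehicle only), 400 cells/well. Compounds pin-transferred, cells incubated at 37 °C for at least 48 hr. Growth read as ATP-dependent luminescence (CellTiter-Glo, 30 min at RT).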
# ASM inhibitor: Inhibitors of Secretory Acid Sphingomyelinase (S-ASM): qHTS | placental ASM, HMU-PC fluorogenic substrate, 60 min | Potency, µM (top dose mostly 57.5 µM), most hits filed as inhibitors | 0.006% of 340,000 active | Sphingomyelin phosphodiesterase (Homo sapiens), P17405
# Target sequence (P17405 47-631 limits assumed): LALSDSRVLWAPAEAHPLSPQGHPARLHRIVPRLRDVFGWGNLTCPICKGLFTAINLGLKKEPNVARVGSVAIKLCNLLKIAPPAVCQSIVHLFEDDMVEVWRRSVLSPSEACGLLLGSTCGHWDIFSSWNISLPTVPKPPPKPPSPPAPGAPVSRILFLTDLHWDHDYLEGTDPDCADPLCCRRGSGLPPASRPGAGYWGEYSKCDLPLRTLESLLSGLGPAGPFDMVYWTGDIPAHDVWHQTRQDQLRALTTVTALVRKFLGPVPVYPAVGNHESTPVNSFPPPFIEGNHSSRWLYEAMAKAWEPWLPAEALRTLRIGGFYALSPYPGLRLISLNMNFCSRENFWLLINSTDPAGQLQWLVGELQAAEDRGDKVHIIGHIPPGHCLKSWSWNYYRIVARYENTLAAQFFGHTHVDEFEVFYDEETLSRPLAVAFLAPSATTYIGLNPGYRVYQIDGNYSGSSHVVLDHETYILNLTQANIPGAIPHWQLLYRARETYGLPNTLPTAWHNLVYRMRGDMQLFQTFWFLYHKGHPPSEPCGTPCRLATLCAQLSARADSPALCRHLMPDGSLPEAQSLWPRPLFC
#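 Steps: dispense placental human ASM, pin compound, wait 10 min at room temperature, add HMU-PC0 substrate at 9 uM final, incubate 60 min at 37 °C, add stop solution raising pH to 10, read fluorescence.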
# Hits are given with their value; 0 = inactive; ? = inconclusive; - = not tested or not shown; [ ] = another dose, or the depositor's remark. Unless noted, the call rests on the fitted dose curve; in most records, active means well fitted curve in the direction sought with a large enough effect; inconclusive means small, poorly fitted or top-dose-only effect, or another doubt; inactive means no such curve, though single readings can be large; an effect the other way counts as inactive or inconclusive.
SMILES,TGFb inhibitor,DT40 TDP1 CPT,IL-1B inflam inh,HepG2 tox,DT40 TDP1 no CPT,ASM inhibitor
O=C(CSc1nc2ccccc2c(=O)n1-c1ccc(F)c(Cl)c1)Nc1ccc2c(c1)CCC2,0,?,0,0,0,-
O=c1c2ccccc2nc(/C=C/c2cccc3ccccc23)n1-c1ccccc1Cl,0,11.6µM,-,0,10.3µM,-
O=C(Nc1ccc2nc(SCC(=O)N3CCCc4ccccc43)sc2c1)c1ccccc1F,0,5.8µM,-,0,5.2µM,-
O=C1C=CC(=O)C2C1C1(Cl)C(Cl)=C(Cl)C2(Cl)C1(Cl)Cl (stereo unspecified),?,?,-103,0,?,0
CCc1nc2ccc(C(=O)NCCN3CCNC3=O)cn2c1N(CC)Cc1cccc(Br)c1,0,?,0,0,?,-
CCc1ccc([C@H]2[C@@H]3C(=O)C[C@@H]4C(=O)N(C5CCCCC5)C(=O)[C@@H]4[C@@H]3CN2S(=O)(=O)c2ccc(C)cc2)cc1,0,?,?,0,?,-
CC(C)(C)c1cc([N+](=O)[O-])cc(C(C)(C)C)c1O,7.9µM,10µM,0,0,5.2µM,0
Cc1ccc(S(=O)(=O)N(C)C[C@H]2Oc3cc(Br)ccc3S(=O)(=O)N([C@H](C)CO)C[C@@H]2C)cc1,0,0,0,0,0,-
CC(=O)OC(C)(C)/C=C/C(=O)C(C)(O)C1[C@H](O)C[C@@]2(C)C3CC=C4C(CC[C@@H](O)C4(C)C)[C@]3(CO)C(=O)C[C@]12C (stereo partly specified),?,0.018µM,-98,0,0.01µM,0
CN(N)N=Nc1nc2c([nH]1)c(=O)n(C)c(=O)n2C,0,0,0,0,0,0
COc1ccc(/C=C/C=C2C(=O)NC(=S)NC2=O)cc1,0,3.3µM,?,0,3.3µM,0
CN1C(=O)COc2c(C(=O)N[C@@H]3CN4CCC3CC4)cc(Cl)cc21,-,0,-,-,0,-
NC(=O)Cc1cccc(C(=O)c2ccccc2)c1N,-,0,-,-,?,-
CCCCCCC(Cl)(Cn1ccnc1)c1ccccc1 (stereo unspecified),0,?,0,0,14.6µM,0
N#CC1=C(N)Oc2c(c(=O)sc3ccccc23)C1c1cccnc1 (stereo unspecified),0,8.2µM,0,0,8.2µM,0
Cc1ccc2c(c1)cc1c(=O)n(CC(=O)N3CCC4(CC3)OCCO4)nc(C)n12,0,?,0,0,?,0
COc1ccc(-c2nn(CCC#N)cc2C(=O)NCc2ccccc2)cc1,0,0,0,0,0,0
COc1ccc(NC(=O)CN2C3CCC2CC(O)(c2cccnc2)C3)cc1OC (stereo unspecified),0,0,0,0,0,0
CCC(CC)NCc1c[nH]c2ccccc12,0,4.11µM,0,0,3.66µM,0
C[C@]12CC[C@H](O)CC1=CC(=O)C1C2CC[C@]2(C)C(=O)[C@H](O)CC12 (stereo partly specified),0,0,0,0,0,0
C[C@]12CCC3C(CC[C@H]4[C@@H](O)[C@H](O)CC[C@]34C)C1CCC2=O (stereo partly specified),0,0,0,0,?,0
COC(=O)C1=C(c2cc3ccccc3o2)C[C@@H]2CC[C@H]1N2C(=O)N1CCCCC1,?,4.61µM,0,0,2.31µM,0
O=[N+]([O-])c1ccc(NC2CCCC2)c2ccncc12,0,?,0,0,?,0
C[C@H]1O[C@H](O[C@H]2[C@H](O)[C@@H](O)[C@@H](O)[C@H](O)[C@@H]2O)[C@@H](N)C[C@@H]1NC(=N)C(=O)O,-,0,-,-,0,-
COc1ccc(N(CC(=O)Nc2cccc(SC)c2)S(C)(=O)=O)cc1Cl,0,0,0,0,?,0
O=C1NC(=S)NC(=O)C1=Cc1cccn1-c1ccc(O)cc1,?,3.7µM,-102,0,5.2µM,0
CC[C@]1(C2=NCCN2)Cc2ccccc2O1,-,0,-,-,0,-
